# Data taken from ChEMBL document CHEMBL4513216, “Probing the Open Global Health Chemical Diversity Library for Multistage-Active Starting Points for Next-Generation Antimalarials” (ACS Infect Dis, 2020).
# Out of some 69,000 compounds screened, about 8,600 (12%) showed an effect of 50% or more. The entries come from a sample that favours strong results as a whole.
# Test system: Plasmodium berghei
# Assay: Screen against P. berghei liver stage (PbLuc), transformed with Luciferase, at 10uM
# Type: functional, HepG2
# Conditions: tested at 10 uM
row,Compound,INHIBITION
1,O=C(CN1CCCCC1Cn1cncn1)NCCc1ccc(F)cc1 (configuration not stated),43.4%
2,O=C(NC1CC1)N1CCN(c2cnccn2)CC1,-11.4%
3,CCc1cc(CN(C)Cc2nc(-c3ccc(OC)cc3F)oc2C)on1,39.9%
4,COc1ccc(NC(=O)c2ccc(CN3CC[C@H](O)C3)cc2)c(OC)n1,26.7%
5,CC(C)NC(=O)NC[C@H]1OC[C@@H](NCc2ccncc2)[C@@H]1O,-48.1%
6,c1cc(CN2CCC(c3ccc4c(c3)OCO4)CC2)ccn1,12.515%
7,O=c1cc(Cn2ccnc2)nc2n1CCCN(Cc1ccc(F)cc1)C2,-3.52%
8,CN(C)[C@@H]1CCN(C(=O)C2CCOCC2)[C@H]1Cc1ccncc1,0.804%
9,COCCOc1ncccc1CNC(=O)N1CCOCC1,44.3%
10,Cc1cc(C(=O)N2CCCC(C(=O)c3nccn3C)C2)c(=O)[nH]c1C (configuration not stated),25.9%
11,c1cnc(N2CCC(c3cc4cccnc4[nH]3)CC2)nc1,23.2%
12,O=C(Cn1nc2c(cc1=O)CSCC2)N[C@@H](Cc1ccccc1)C(=O)O,-5.51%
13,C[C@]1(O)CN(Cc2ncccc2F)CC[C@@H]1Oc1cccc(F)c1,50.1%
14,CCCN(CCn1c(=O)oc2ccccc21)CC1CC1,56.3%
15,Cc1cnn(Cc2cc(F)ccc2F)c1NC(=O)C1CCOCC1,72.3%
16,COc1ccc(CN2CCC3(CCN(c4cccnc4)C3=O)C2)cc1 (configuration not stated),8.67%
17,CC(C)CSCCCNC(=O)C1CCOC1 (configuration not stated),33.7%
18,Cn1cc(CN2CCCC3(CCCN3S(C)(=O)=O)C2)cn1 (configuration not stated),-3.41%
19,CC(C)C[C@H](NC(=O)Nc1ccc(F)c(Cl)c1)C(=O)O,47.1%
20,O=C(c1cnccn1)N1C[C@@H]2CCN(c3cnccn3)C[C@@H]2C1,35.8%
21,Cc1csc(Nc2cc(C3CN(c4ccncn4)C3)nc(C)n2)n1,68.4%
22,COc1cccc(CN(C)Cc2ccccc2C#N)c1OC,4.48%

row,Compound,INHIBITION
1,Cn1nnc2cc(C(=O)N3CCC(Nc4cccnn4)CC3)ccc21,10%
2,c1cnc(N2CCO[C@@H]3CN(Cc4ccoc4)C[C@@H]3C2)nc1,33.5%
3,COc1cc(Cl)ccc1C(=O)N1CCCC(n2nc(C)nc2C)C1 (configuration not stated),19.4%
4,COCCN1CCC2(COCc3cnc(N4CCOCC4)nc32)C1 (configuration not stated),52.3%
5,CC(C)C1=NOC2(CCN(C(=O)C3CCCC3)CC2)C1,20.9%
6,Cc1ccc(-n2ncc(C(=O)NC3CC(C)(C)NC(C)(C)C3)c2N)cc1,-21.1%
7,CCc1ccc(C(=O)N2CCCC(n3cncn3)C2)o1 (configuration not stated),45.1%
8,COc1cccc(C(=O)NS(=O)(=O)c2cc(Cl)sc2Cl)c1OC(F)F,45.7%
9,Cc1nc(CN2CCCn3c(nc(Cn4cncn4)cc3=O)C2)cs1,51.2%
10,Cc1n[nH]c(C)c1CNCC(O)c1cccc(Cl)c1 (configuration not stated),46%
11,O=C(NCC1CCCCC1)N1C[C@@H]2C[C@@H]1CN2,9.97%
12,CCSCc1nc(O)c2nnn(C3CCN(Cc4ccco4)CC3)c2n1,32.5%
13,CN(Cc1nc2ccccc2s1)C1CCCN(c2cccnn2)C1 (configuration not stated),24.7%
14,Clc1snnc1CN1CCCCC1Cn1cncn1 (configuration not stated),10.8%
15,c1cnc(NC[C@@H]2CCC[C@@H]3CN(Cc4cc[nH]n4)C[C@@H]32)nc1,1.81%
16,COCC(=O)Nc1ccc2c(c1)C1(CCOCC1)CN2CCF,-4.08%
17,COc1cccc(-c2noc(C3CCN(Cc4ccccc4F)C3)n2)c1 (configuration not stated),84.2%
18,COCCN1CCn2cc(CNC(=O)C3CCC3)nc2C1,-10.3%
19,Cc1cc(C)nc(NC(=O)NCCCSc2nncn2C)n1,9%
20,O=C(NCCn1cccn1)c1nnc2ccccc2n1,68.5%
21,NC(=O)N1CCC2(CC1)CC(=O)N(CC1CCCO1)c1ccccc12 (configuration not stated),54.3%
22,CS(=O)(=O)N1C[C@@H](Oc2ccccn2)[C@H]2OCCC[C@H]21,29%

row,Compound,INHIBITION
1,CC(C)CC(C)NCc1cccnc1N1CCN(c2ccccn2)CC1 (configuration not stated),9.56%
2,CS(=O)(=O)NC1CCc2c(ccc(=O)n2CC2CC2)C1 (configuration not stated),31.3%
3,CC(C)NC(=O)N(C)C1CCN(c2ccccc2Cl)C1=O (configuration not stated),-6.61%
4,Cc1ccc(N2CCCC(N(C)c3nn4cc(C)nc4s3)C2)nn1 (configuration not stated),-21.9%
5,Cc1ccc(S(=O)(=O)NC[C@H]2OC[C@@H](NCc3ccncc3)[C@@H]2O)cc1,53.2%
6,Cc1occc1C(=O)N1CCCC1c1ccc(C(=O)N2CCOCC2)s1 (configuration not stated),-60.2%
7,O=C(NCC(F)(F)F)C1CSCN1S(=O)(=O)c1cccc(F)c1 (configuration not stated),-16.6%
8,Cc1noc(C)c1CN1CCC(N(C)Cc2nnc(C3CC3)n2C)C1 (configuration not stated),19.2%
9,CN(C)S(=O)(=O)N1CC[C@]2(C[C@H](OCc3ccncc3)CO2)C1,57.1%
10,CCc1ncnc(N2CCOCC2CCO)c1F (configuration not stated),6.94%
11,CC(=O)Nc1ccc(CN2C[C@@H]3CC[C@H]2CN(c2ncccn2)C3)cc1,-8%
12,COCC1CN(C(=O)c2ccnnc2)Cc2c1cnn2C (configuration not stated),48.3%
13,COc1ccccc1CN1CCC(c2nccc(C)n2)C1 (configuration not stated),38.3%
14,Cc1nc(O)c2nnn(C[C@H]3CCCN3C(=O)C3CCCC3)c2n1,30.4%
15,CCCn1ncc2c(C(=O)Nc3n[nH]c(SC)n3)cc(C3CC3)nc21,53%
16,O=C(CN1CCCCCC1)N1CCc2nnc(C3CCCNC3)n2CC1 (configuration not stated),30.4%
17,Cc1csc(CCNC(=O)N2CCC(C(N)=O)CC2)n1,36.9%
18,Cc1nc(C(C)C)sc1C(=O)NS(=O)(=O)c1ccc(C#N)cc1,39.5%
19,CC(C)S(=O)(=O)N1CCC(c2cc3n(n2)[C@@H](C(F)(F)F)C[C@@H](C)N3)C1 (some centres not stated),27.3%
20,COc1ccc(C(=O)NCCCNc2ncccn2)c(OC)c1,30.8%
21,CC(=O)N1CC[C@H]2OCC[C@@H](C(=O)NCc3ccco3)[C@@H]2C1,18.3%
22,COc1ccccc1C(C)N1CCN(S(C)(=O)=O)CC1 (configuration not stated),51.1%

row,Compound,INHIBITION
1,CN1CC[C@H](c2nnc(-c3cncn3C)o2)C1,61.5%
2,Cc1ccccc1N1CCN(C(=O)c2cnn(C(C)C)c2)C(C)C1 (configuration not stated),12.1%
3,OCc1ccc(CN(CCCn2ccnc2)Cc2ccncc2)o1,42.1%
4,CS(=O)(=O)NC1CCc2[nH]c(=O)ccc2C1 (configuration not stated),30.5%
5,COc1ncccc1CNC(=O)N1CCC(CN2CCOCC2)CC1,29.4%
6,COC(=O)c1ccc(CN2CCN(Cc3nc(C)no3)CC2)s1,23.2%
7,Cc1c(C2N3CC4(C)CN2CC(C)(C3)C4=O)[nH]c(=O)[nH]c1=O (configuration not stated),46.6%
8,CCN(C)S(=O)(=O)NC(C)c1cnc(N(C)C2CCCCC2)nc1C (configuration not stated),63.1%
9,CC(C(=O)N1CCCN(Cc2ccc(C#N)cc2)CC1)n1cccn1 (configuration not stated),19.583%
10,CN(C)S(=O)(=O)N1CCC(c2n[nH]cc2-c2ccnc(N)c2)C1 (configuration not stated),-9.215%
11,CCS(=O)(=O)N1CCc2ccc(NC(=O)Nc3cccc(C)c3)cc21,85%
12,Cn1cc(C(=O)NCc2cn3c(n2)CN(CC2CCOCC2)CC3)cn1,9.54%
13,CSCc1noc(CNC(=O)C2CCN(C(=O)C3CCCC3)CC2)n1,-26%
14,CN(C)S(=O)(=O)N1CCC2(CC1)CC(Oc1ccccn1)CO2 (configuration not stated),-60.2%
15,Cc1nccn1-c1ccc(CNC(=O)c2ccc[nH]2)cn1,10.5%
16,CN(C)CCN1CCOCC2(CCCN(C(=O)c3cccn3C)C2)C1 (configuration not stated),47.9%
17,CCn1ccc(-c2cc(NCCCOc3ccccc3C)nc(C)n2)n1,82.4%
18,Cc1cccc(CC(=O)N2CCCC(c3n[nH]c4nccnc34)C2)c1 (configuration not stated),50.8%
19,Cc1nc(C2CCCN(C(=O)c3sc(C)nc3C)C2)no1 (configuration not stated),43.4%
20,Cc1[nH]nc(CCC(=O)NCC2COc3ccccc3C2)c1C (configuration not stated),13.7%
21,O=C1CC(c2ccccc2)C2(CCN(Cc3ccncc3)CC2)N1 (configuration not stated),8.64%
22,C=C(C)COc1ccccc1C(=O)NCCCc1nnn[nH]1,31.2%

row,Compound,INHIBITION
1,CC(C)(C)NC(=O)C1(Cc2ccccc2-c2ccncc2)CCOCC1,17.1%
2,Cc1noc(-c2ccnc(Oc3ccccc3CN3CCCCC3)c2)n1,56.3%
3,CCOC1COC2(CCN(c3cccc(C)n3)CC2)C1 (configuration not stated),16.6%
4,CN(CC(=O)NCCCOc1ccc(F)cc1)c1ccc(C#N)cn1,3.84%
5,CCCn1ccnc1CN1CCCC1c1ccccn1 (configuration not stated),56.7%
6,Cc1ccc(CN2CCn3cc(CN(C)Cc4ccco4)nc3C2)o1,-3.16%
7,Cn1ccnc1CN1CCC(c2nnc(Cn3cccn3)n2C)CC1,16.3%
8,Cc1ccc(O[C@@H]2C[C@H]3CN(Cc4nccn4C)CCN3C2)cc1,-15.7%
9,Cc1nc2sc(C(=O)N3CCNC(=O)C3)c(C)c2c(=O)[nH]1,-4.35%
10,Cc1nc(C)n(C2CCCN(C(=O)c3ccc(F)c(F)c3)C2)n1 (configuration not stated),6.333%
11,CCN(C(=O)CN1CCCN(c2nc(C)ns2)CC1)C1CC1,68.5%
12,COc1c(CNC2(c3noc(C)n3)CCC2)c(C(C)C)nn1C,-113%
13,CC(C(=O)NCCc1ccc2c(c1)OCCO2)n1cncn1 (configuration not stated),35.4%
14,CCC(C)C(=O)NCc1c(C)nn(C)c1N1CCCN(C)CC1 (configuration not stated),-1.32%
15,Cc1oc(C(=O)O)cc1S(=O)(=O)Nc1ccc(Br)cc1Cl,-18.8%
16,CC1CCCN(C(=O)Nc2ccc(F)c(C(N)=O)c2)C1 (configuration not stated),23.6%
17,O=C(CCCNc1ncccn1)Nc1ccc(Cn2cncn2)cc1,45.9%
18,Cn1ccnc1N1CCN(C(=O)Cc2ccccc2)CC1,34.2%
19,CCn1cnnc1CNS(=O)(=O)N1CCCC1c1ccco1 (configuration not stated),-120%
